About 79,000 compounds went through this panel and 15% of them were active in at least one assay; those are over-represented in the sample as a whole. Values without a mark were called inactive. Active and inactive are the calls of the source. No stated cut-off is given here; in the data, active means growth inhibition above about 70%; inactive means the rest.

The first assay can be described thus: NCI Yeast Anticancer Drug Screen. Data for the rad50 strain (AID 155).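 Further: 0% = growth of vehicle-only cultures of the same strain.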 As to conditions: S. cerevisiae rad50 strain growth inhibition; at 50.0 µM; stronger effect = higher value. The gist of the method: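 Relative growth inhibition (compound vs vehicle) was measured in yeast with a defined repair-gene alteration.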
Take `CC1CCC2(OC1)OC1CC3C4CCC5CC(O)CCC5(C)C4CC(=O)OC3(C)C1C2C` (stereo not given): the growth inhibition was -10.8%.

In the case of `O=c1[nH]nc(SCc2ccccc2)c2nncn12`, the growth inhibition was 2.45%.

Consider `COC(=O)Nc1cccc(-c2nc3ccc(NC(=O)OC)cc3c(=O)n2-c2ccccc2)c1`, for which the growth inhibition is -26.3%.

On to `Cn1c(Nc2ccccc2)c([N+](=O)[O-])c(=O)n(C)c1=O`, for which the growth inhibition is -11.8%.

With `COc1ccc2ccc3[nH]c4c(C)cnc(NCCCN(C)C)c4c3c2c1`, the growth inhibition was 34.8%.

For the compound `O=C(CCc1nnc2s/c(=C\c3ccc(Cl)cc3Cl)c(=O)n12)Nc1cc(Cl)c(Cl)cc1Cl`, the growth inhibition is -17.6%.

`N#Cc1c2c(c(N3CCCCC3)n3c1nc1ccccc13)CCC2`: the growth inhibition is 19.4%.

Regarding `C/C=C(/C)C(=O)O[C@H]1C[C@@H]2[C@@H](O)c3occ(C)c3C[C@]2(C)[C@@H](C)C1`, the growth inhibition was 91% (active).

Consider `O=c1oc2ccccc2cc1S(=O)(=O)c1ccc(Cl)cc1`, for which the growth inhibition is -0.9%.

As to `N#CCN1CCOCCOCCN(CC#N)CCOCCOCC1`, the growth inhibition was 3.1%.

In the case of `O=C(NCc1ccccn1)c1ccccc1`, the growth inhibition was 17.5%.

Turning to `Cc1cc(=O)[nH]c(NN2C(Cl)C(=O)C2c2ccc([N+](=O)[O-])cc2)n1` (stereo not given), the growth inhibition was 15.8%.

Consider `COC(=O)Nc1nc2c(OC)c(OC)c(OC)cc2[nH]1`, for which the growth inhibition is -5.15%.

For the compound `CC(C)OP(=O)(OC(C)C)c1ccc2c(c1)OCCOCCOCCOCCO2`, the growth inhibition is -2.9%.

As to `CC(C)OP(=O)(OC(C)C)/C(N)=N/Nc1ccc([N+](=O)[O-])cc1`, the growth inhibition is 25.6%.

On to `COc1ccc(C(=O)NNC(=O)c2ccc3ccccc3c2)cc1`, for which the growth inhibition was 10.8%.

As to `C[N+]1(CC[N+]2(C)CCCC2c2cccnc2)CCCC1c1cccnc1` (stereo not given), the growth inhibition is 6.15%.

Consider `CCCCC(O)CNc1ccccc1` (stereo not given), for which the growth inhibition is -7.4%.

Consider `CC(C)=CC(=O)OC1C2C(C)C(=O)OC2C(O)C(C)C2C=CC(=O)C21C` (stereo not given), for which the growth inhibition is 3.15%.

Consider `CC(=O)N1C(=O)NC(=O)C1(C)c1cccs1` (stereo not given), for which the growth inhibition was 23.2%.

On to `CCCCCCC(C)OC(C)=O` (stereo not given), for which the growth inhibition is -15.6%.

`O=C(c1ccc(Cl)cc1Cl)N(/N=C/C=C/c1ccccc1)c1nnc(-c2ccccc2)c(-c2ccccc2)n1`: the growth inhibition was -17.1%.

`CC(C)(Cc1ccc(Cl)cc1)NC(N)=O`: the growth inhibition is -35.5%.

In the case of `CC(C)c1cccc(C(C)C)c1NC(=O)OC1CCCCC1`, the growth inhibition was -11.7%.

In the case of `O=C1c2ccccc2-c2cc(F)ccc21`, the growth inhibition is 18.3%.

On to `O=C(/C=C/c1ccc2c(c1)OCO2)C1CC1`, for which the growth inhibition is 6.45%.

`COC(=O)N/N=C/c1ccc(C)cc1`: the growth inhibition was -4.1%.

For the compound `C(=N\c1oc(-c2ccccc2)c(-c2ccccc2)c1-c1ccccc1)/c1ccccc1`, the growth inhibition is 14.4%.

On to `Brc1ccncc1`, for which the growth inhibition was -10.7%.

On to `COc1ccc(NC(=O)COc2cc(Cl)c(Cl)cc2Cl)cc1`, for which the growth inhibition is -3.7%.

Regarding `O=CC(CO)CC(C=O)n1cnc2c(=O)[nH]cnc21` (stereo not given), the growth inhibition is -11.2%.

As to `CCOC(=O)NCC(=O)NCC(=O)NCC(N)=O`, the growth inhibition was -14.2%.

In the case of `N=c1ccn(CC(O)COc2ccccc2)cc1` (stereo not given), the growth inhibition was -11.8%.

Turning to `CC1(C)[C@@H]2C[C@H]1C(Cc1cccc(C[C@H]3c4cc(-c5ccccn5)ncc4[C@H]4C[C@@H]3C4(C)C)c1)c1cc(-c3ccccn3)ncc12` (stereo not given in full), the growth inhibition was -2.2%.

With `CC(C)NCC(O)COc1c2ccccc2nc2ccccc12` (stereo not given), the growth inhibition is -8.65%.

Regarding `CC1(C)OS(=O)(=O)C=C1Br`, the growth inhibition is 16.7%.

For the compound `CCCCOc1ccc(Nc2c(C(=O)O)cnc3cc4c(cc23)OCO4)cc1`, the growth inhibition is -11.1%.

In the case of `COc1cc(CN(c2ccccc2C(=O)O)S(=O)(=O)c2ccc(C)cc2)ccc1[N+](=O)[O-]`, the growth inhibition was 43.9%.

In the case of `O=C(CCl)Nc1ccc(SSc2ccc(NC(=O)CCl)cc2)cc1`, the growth inhibition was 33.8%.

`CCCCCCCCCC(=O)N/N=C/c1ccco1`: the growth inhibition was 51.7%.

A short description of a further assay: NCI Yeast Anticancer Drug Screen. Data for the mec2-1 strain (AID 157). As to conditions: S. cerevisiae mec2-1 strain, at 50.0 µM, stronger effect = higher value. The procedure, abridged: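 Mutant yeast (mec2-1) grown with compound; growth inhibition relative to vehicle control reported.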
Turning to `CC1CCC2(OC1)OC1CC3C4CCC5CC(O)CCC5(C)C4CC(=O)OC3(C)C1C2C` (stereo not given), the growth inhibition is -23.6%.

With `O=c1[nH]nc(SCc2ccccc2)c2nncn12`, the growth inhibition is 3.1%.

`COC(=O)Nc1cccc(-c2nc3ccc(NC(=O)OC)cc3c(=O)n2-c2ccccc2)c1`: the growth inhibition was -16.9%.

For the compound `Cn1c(Nc2ccccc2)c([N+](=O)[O-])c(=O)n(C)c1=O`, the growth inhibition was -7.35%.

Consider `COc1ccc2ccc3[nH]c4c(C)cnc(NCCCN(C)C)c4c3c2c1`, for which the growth inhibition is 43.2%.

On to `O=C(CCc1nnc2s/c(=C\c3ccc(Cl)cc3Cl)c(=O)n12)Nc1cc(Cl)c(Cl)cc1Cl`, for which the growth inhibition was 18.2%.

For the compound `N#Cc1c2c(c(N3CCCCC3)n3c1nc1ccccc13)CCC2`, the growth inhibition was 13.9%.

In the case of `C/C=C(/C)C(=O)O[C@H]1C[C@@H]2[C@@H](O)c3occ(C)c3C[C@]2(C)[C@@H](C)C1`, the growth inhibition was 92.4% (active).

For `O=c1oc2ccccc2cc1S(=O)(=O)c1ccc(Cl)cc1`, the growth inhibition is 0.85%.

As for `N#CCN1CCOCCOCCN(CC#N)CCOCCOCC1`, the growth inhibition was -0.75%.

Take `O=C(NCc1ccccn1)c1ccccc1`: the growth inhibition was 15.8%.

For `Cc1cc(=O)[nH]c(NN2C(Cl)C(=O)C2c2ccc([N+](=O)[O-])cc2)n1` (stereo not given), the growth inhibition is -24.2%.

On to `COC(=O)Nc1nc2c(OC)c(OC)c(OC)cc2[nH]1`, for which the growth inhibition was -6.75%.

Regarding `CC(C)OP(=O)(OC(C)C)c1ccc2c(c1)OCCOCCOCCOCCO2`, the growth inhibition was -11.3%.

As for `CC(C)OP(=O)(OC(C)C)/C(N)=N/Nc1ccc([N+](=O)[O-])cc1`, the growth inhibition is -0.2%.

In the case of `COc1ccc(C(=O)NNC(=O)c2ccc3ccccc3c2)cc1`, the growth inhibition was 1.25%.

For `C[N+]1(CC[N+]2(C)CCCC2c2cccnc2)CCCC1c1cccnc1` (stereo not given), the growth inhibition is -0.2%.

For `CCCCC(O)CNc1ccccc1` (stereo not given), the growth inhibition was 14.7%.

With `CC(C)=CC(=O)OC1C2C(C)C(=O)OC2C(O)C(C)C2C=CC(=O)C21C` (stereo not given), the growth inhibition was -3.6%.

With `CC(=O)N1C(=O)NC(=O)C1(C)c1cccs1` (stereo not given), the growth inhibition was -8.9%.

With `CCCCCCC(C)OC(C)=O` (stereo not given), the growth inhibition was -44.5%.

Consider `O=C(c1ccc(Cl)cc1Cl)N(/N=C/C=C/c1ccccc1)c1nnc(-c2ccccc2)c(-c2ccccc2)n1`, for which the growth inhibition was 8.8%.

Consider `CC(C)(Cc1ccc(Cl)cc1)NC(N)=O`, for which the growth inhibition was -73.7%.

On to `CC(C)c1cccc(C(C)C)c1NC(=O)OC1CCCCC1`, for which the growth inhibition was -22.8%.

As for `O=C1c2ccccc2-c2cc(F)ccc21`, the growth inhibition was -10.4%.

In the case of `O=C(/C=C/c1ccc2c(c1)OCO2)C1CC1`, the growth inhibition was 11.1%.

`COC(=O)N/N=C/c1ccc(C)cc1`: the growth inhibition was -8.05%.

As to `C(=N\c1oc(-c2ccccc2)c(-c2ccccc2)c1-c1ccccc1)/c1ccccc1`, the growth inhibition is -5.15%.

In the case of `Brc1ccncc1`, the growth inhibition is -47.5%.

Regarding `COc1ccc(NC(=O)COc2cc(Cl)c(Cl)cc2Cl)cc1`, the growth inhibition was 6.8%.

Consider `O=CC(CO)CC(C=O)n1cnc2c(=O)[nH]cnc21` (stereo not given), for which the growth inhibition is -16.1%.

As for `CCOC(=O)NCC(=O)NCC(=O)NCC(N)=O`, the growth inhibition was -19.2%.

In the case of `N=c1ccn(CC(O)COc2ccccc2)cc1` (stereo not given), the growth inhibition is -13.8%.

In the case of `CC1(C)[C@@H]2C[C@H]1C(Cc1cccc(C[C@H]3c4cc(-c5ccccn5)ncc4[C@H]4C[C@@H]3C4(C)C)c1)c1cc(-c3ccccn3)ncc12` (stereo not given in full), the growth inhibition is -14.7%.

As for `CC(C)NCC(O)COc1c2ccccc2nc2ccccc12` (stereo not given), the growth inhibition is -21.8%.

With `CC1(C)OS(=O)(=O)C=C1Br`, the growth inhibition was -9.8%.

With `CCCCOc1ccc(Nc2c(C(=O)O)cnc3cc4c(cc23)OCO4)cc1`, the growth inhibition was 3.25%.

Consider `COc1cc(CN(c2ccccc2C(=O)O)S(=O)(=O)c2ccc(C)cc2)ccc1[N+](=O)[O-]`, for which the growth inhibition was 2.65%.

Turning to `O=C(CCl)Nc1ccc(SSc2ccc(NC(=O)CCl)cc2)cc1`, the growth inhibition is 13%.

As to `CCCCCCCCCC(=O)N/N=C/c1ccco1`, the growth inhibition was 59.6%.

For the origin of these results see PubChem BioAssay (NCI).
